Experimental data: article PMC7819943, “Rice protein-binding microarrays: a tool to detect cis-acting elements near promoter regions in rice”
Over roughly 35,000 sequences, “fluorescence intensity (a.u.)” has its median near 10,000; the highest 2% begin near 52,000. The sample holds the highest values, similar sequences and a random draw of the others, so the mix is not that of the screen.

molecular target: T1, OsWOX13 (Oryza sativa, UniProt Q5QMM3 1-267); assay: protein-binding microarray (RPBM); PBS, 2% BSA, 51.3 ng/ul salmon testes DNA, 50 uM zinc acetate, 200 nM TF, 25 C, 1 h; high values mean tight binding; conditions: protein: recombinant; tags: N-terminal polyhistidine and DsRed monomer fusion (pET32a); label: CyDye5-dUTP incorporated in the synthesized complementary strand; 3' TTTTT single-stranded linker to array surface; dsDNA, one strand shown
T1 sequence: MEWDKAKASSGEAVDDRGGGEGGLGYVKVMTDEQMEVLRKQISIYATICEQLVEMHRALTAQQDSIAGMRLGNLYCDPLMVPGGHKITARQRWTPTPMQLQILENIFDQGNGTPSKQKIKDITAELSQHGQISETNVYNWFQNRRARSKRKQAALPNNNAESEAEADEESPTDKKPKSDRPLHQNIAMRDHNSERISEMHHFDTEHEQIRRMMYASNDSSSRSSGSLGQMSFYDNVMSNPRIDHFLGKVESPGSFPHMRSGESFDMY
Outline: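 The binding signal for each feature is its fluorescence intensity in arbitrary units. An Axon 4000B scanner was used to read a custom Agilent array that had been made double-stranded with Cy5-dUTP primer extension, blocked with 2% BSA, incubated at 25 °C for 1 h with 200 nM protein in PBS, 2% BSA, salmon testes DNA and 50 µM zinc acetate, and washed. The protein was an N-terminal polyhistidine–DsRed transcription factor fusion from E. coli BL21-CodonPlus, purified on Ni–NTA.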

Sequence	binding signal
TGGAATTTTGAGTGTGTGATTGCGTTATTACGTTGCAAGTCGGAGTCACCTAGTGCAG	3550 fluorescence intensity (a.u.)
GTTTGATTGCACATTATGTCCTTGGAGTTCTTCAACATAGCGGAGTCACCTAGTGCAG	55700 fluorescence intensity (a.u.)
ATTTGATTGAATGTAGAGATTCTTGTAATAGGATTCTTTGCGGAGTCACCTAGTGCAG	64700 fluorescence intensity (a.u.)
CCCGATTGACAAGCTGACTCAGCATGGAGGGACCCACATGCGGAGTCACCTAGTGCAG	37700 fluorescence intensity (a.u.)
TTGCAATTGCCAATTTCTTTATTATATTGTTGGTTTAACTCGGAGTCACCTAGTGCAG	16700 fluorescence intensity (a.u.)
TGATTCAAATGATTGAAGCTTTCCAAAACCTATGAAATTCCGGAGTCACCTAGTGCAG	17700 fluorescence intensity (a.u.)
TGCATTAATTATTGGAGAGTGCGGTCTCCTCTCCTCCCTCCGGAGTCACCTAGTGCAG	23200 fluorescence intensity (a.u.)
ACTATTCTATTATGATGATTAGGCTGTTATTGGTTGAAGTCGGAGTCACCTAGTGCAG	7170 fluorescence intensity (a.u.)
TTAATTAATTGATCACTTCCAAATCATGTAGCAGTACTGTCGGAGTCACCTAGTGCAG	65400 fluorescence intensity (a.u.)
GGTCCAATCAACATGAATAACAAAACAAAGGAAATGGATTCGGAGTCACCTAGTGCAG	17100 fluorescence intensity (a.u.)
ATTTAAATCATCATCTATAGTCAATCTAATAGCTCACTCACGGAGTCACCTAGTGCAG	8910 fluorescence intensity (a.u.)
ATTGGTCCATTAGCACGTGATTAATTAAGTATTTGCTATTCGGAGTCACCTAGTGCAG	11200 fluorescence intensity (a.u.)
GCCTAATTAATCCATGATTAACCATAAGTGCTGCAGTAACCGGAGTCACCTAGTGCAG	33500 fluorescence intensity (a.u.)
TAATTGATTAGCAGTAAGGTATTGGTTGTCCAATCTTGCTCGGAGTCACCTAGTGCAG	58400 fluorescence intensity (a.u.)
ATTAACCAGTATTAATAATTGAGGGACGTTGTATACTGGGCGGAGTCACCTAGTGCAG	20500 fluorescence intensity (a.u.)
GGCAGTGACTAATTAACCTCACGGATGACAGGCGGCGAAACGGAGTCACCTAGTGCAG	10300 fluorescence intensity (a.u.)
GATGGTCTATTAGTCCGTGATTAATTAAGTATTAGCTATTCGGAGTCACCTAGTGCAG	8910 fluorescence intensity (a.u.)
TAGGCCCACTAATTAGGCCCATCCAACACGCCGTCCGACGCGGAGTCACCTAGTGCAG	4020 fluorescence intensity (a.u.)
GGTGATTGCATTTGATTGGGTGGAAAAGGTTTGATTTTGTCGGAGTCACCTAGTGCAG	64900 fluorescence intensity (a.u.)
CTTGCTGGTACCAATTAACATGGGTATGTTTAATTTGCTGCGGAGTCACCTAGTGCAG	3650 fluorescence intensity (a.u.)
GATAATTTGAACCATAGATTTATCATTCAAAGGCTATAAACGGAGTCACCTAGTGCAG	9720 fluorescence intensity (a.u.)
ATTAATTTGACCAACTTCATTCAACATGTAACATGGTCTCCGGAGTCACCTAGTGCAG	16600 fluorescence intensity (a.u.)
CTCTTGATTGTATCCTTAGGCACTTTGTATATTCTCGAGTCGGAGTCACCTAGTGCAG	31700 fluorescence intensity (a.u.)
GAAAATTATGTACATCCTCCGCTTAAAGATGACTATGAATCGGAGTCACCTAGTGCAG	4540 fluorescence intensity (a.u.)
TCAAAGTGATTGGTGACACTCTACACAACACACAGTTGAACGGAGTCACCTAGTGCAG	28400 fluorescence intensity (a.u.)
ATAATATATGATTAATTAAGTTTTAATTATTACAAACTTGCGGAGTCACCTAGTGCAG	37000 fluorescence intensity (a.u.)
TAAACTTAATTTTAAAATCATAATTCAGAAATGTGGTGAACGGAGTCACCTAGTGCAG	30500 fluorescence intensity (a.u.)

Sequence	binding signal
TGTTTAAGTTTGTCCTAATTACCTGTCACATTTTCCGTGCCGGAGTCACCTAGTGCAG	8460 fluorescence intensity (a.u.)
CCCTAGACAGATCAGCTTTGGTGTCTTGGTGGTTGTTGTCCGGAGTCACCTAGTGCAG	5440 fluorescence intensity (a.u.)
CCTAATTAAGTGGATTTTAGTTTTATATATTATTTAACTTCGGAGTCACCTAGTGCAG	25700 fluorescence intensity (a.u.)
TAGCTTAGCTCGTATTCGTATAAAACGTAGTACAAGGTTCCGGAGTCACCTAGTGCAG	61300 fluorescence intensity (a.u.)
CGATGATTGTAATCTCATTGAACAGATGATCCTTCAGGATCGGAGTCACCTAGTGCAG	52400 fluorescence intensity (a.u.)
CTGTGATAATCTGTCTTCCTGTGATACCAGCACTGTTTCCCGGAGTCACCTAGTGCAG	3340 fluorescence intensity (a.u.)
AAACCTATGACAATCAACCTTTTGACTGTCATACTAGCTCCGGAGTCACCTAGTGCAG	9360 fluorescence intensity (a.u.)
TTAATTCTATCTAGTAGTAGAGTTAGTTATTTATATATTACGGAGTCACCTAGTGCAG	5310 fluorescence intensity (a.u.)
GTTGATGATGTGGCTTCTTGCTTGTCTTGCTTTATAGGAGCGGAGTCACCTAGTGCAG	5720 fluorescence intensity (a.u.)
TGCTTGCTTGCTTGGTTTGATTGGTGGAGGTGGGAGGAGTCGGAGTCACCTAGTGCAG	3920 fluorescence intensity (a.u.)
ATAGTGATAGGTCTGTCAATGCAGTGAGGTCCTGAAAACCCGGAGTCACCTAGTGCAG	8210 fluorescence intensity (a.u.)
ACTTGACAGGAATTGCAGAAAGGCCCCTCGCCAAAACTCACGGAGTCACCTAGTGCAG	30900 fluorescence intensity (a.u.)
GATCTGATTGAGACATATCTGAAAATAATTTGCACGCAGACGGAGTCACCTAGTGCAG	30600 fluorescence intensity (a.u.)
TGTATTCATCATCTAAATTATTGTTCATAAACCTATAGGCCGGAGTCACCTAGTGCAG	3420 fluorescence intensity (a.u.)
TGTTACTAATTTATTTGGAGGCTTCATGGTTGACCTATTGCGGAGTCACCTAGTGCAG	3440 fluorescence intensity (a.u.)
AATTGATTTATTTTGAAACAGAGAGAATACAGTTTATTTACGGAGTCACCTAGTGCAG	32400 fluorescence intensity (a.u.)
AAATATTATAATTGATTGTCGATGAAACATCGGGTTGTACCGGAGTCACCTAGTGCAG	46200 fluorescence intensity (a.u.)
CCAAATTACAACAAATATAATTTTACTTAATCCAAAGTAACGGAGTCACCTAGTGCAG	8310 fluorescence intensity (a.u.)
AAATTGACAAGATAGATCAATATATAATATATCACTACACCGGAGTCACCTAGTGCAG	10200 fluorescence intensity (a.u.)
CAGGCTGCTTAATTACATATATCTAGATATATATATTATTCGGAGTCACCTAGTGCAG	3870 fluorescence intensity (a.u.)
CTAGCCACTTGGTATAATTGACTGAGTCTTGATAAAGCTTCGGAGTCACCTAGTGCAG	7350 fluorescence intensity (a.u.)
CCATTACGTGATCACAGATTGATCAAGAAATGCTTGACGACGGAGTCACCTAGTGCAG	19600 fluorescence intensity (a.u.)
TAATAATAATAATAATGCAAATTACCAAAATATAAGCCCACGGAGTCACCTAGTGCAG	6280 fluorescence intensity (a.u.)
TGTGAGTGATCAAATAATTGATCATAATTTTCTATCGATTCGGAGTCACCTAGTGCAG	37500 fluorescence intensity (a.u.)
AAACATTAATTTGTTTTATAATATATTATAAATGACTATACGGAGTCACCTAGTGCAG	15500 fluorescence intensity (a.u.)
ATGCTTTGATTGAAATCAAGTACTCTGAAGCTAGTCATTCCGGAGTCACCTAGTGCAG	56700 fluorescence intensity (a.u.)
TTTTAGTAAATTAATAAATATTTATTTTGTTATTTAATACCGGAGTCACCTAGTGCAG	13200 fluorescence intensity (a.u.)
